Laboratory results from PubChem BioAssay AID431 (Sanford-Burnham Center for Chemical Genomics, 2006).
Out of some 63,000 compounds screened, about 1,100 (1.7%) were called active.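 The calls were made as follows: active = compounds whose percent cytotoxicity in the single-dose primary screen, scaled between solvent and toxic-drug controls, exceeds 50; inactive = the rest.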 The full list was thinned out, with actives kept by preference. Measured potencies and affinities stand elsewhere.

Assay: cytotoxicity in KRAS-transformed pancreatic duct cells, primary screen, cell-based, fluorescence, HTS (AID 431);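 also: 0% = DMSO solvent wells and 100% = doxorubicin-treated wells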
Conditions: HPDE-C7K KRASV12 cells, Alamar Blue viability, 48 h; at 10 µM; hits give high values

Row | SMILES | cytotoxicity
1 | CCc1nc(OCCN(C)C)c2oc3ccccc3c2n1 | -2.7% (inactive)
2 | Cc1cc(S(=O)(=O)NCCN2CCOCC2)c(C)s1 | 1.5% (inactive)
3 | COCCSc1ccccc1C(=O)NCCCn1ccnc1 | -28.4% (inactive)
4 | O=C1CC(N2CCN(c3ccc(S(=O)(=O)N4CCCC4)cc3)CC2)C(=O)N1c1ccc(F)cc1 (stereo unspecified) | -0.7% (inactive)
5 | Cc1ccc2c(c1)nnn2C1CCN(C(=O)c2cccs2)CC1 | -4.8% (inactive)
6 | CC(=O)Nc1cc(-c2nn3c(C)nnc3s2)ccc1C | 6.7% (inactive)
7 | CS(=O)(=O)c1ccc2nc(NC(=O)c3cccs3)sc2c1 | 3% (inactive)
8 | O=C(/C=N\O)NCCCNCc1ccccc1 | 11% (inactive)
9 | Cc1ccc2cccc(OC(=O)c3ccc4c(c3)OCCO4)c2n1 | 54.5% (active)
10 | Cc1ccccc1OCC(O)Cn1c(SC(C)C)nc2c1c(=O)[nH]c(=O)n2C (stereo unspecified) | -16.9% (inactive)
11 | O=C(O)c1cc(NCc2c(F)cccc2Cl)ccc1N1CCOCC1 | -14.3% (inactive)
12 | Cc1cccc(N2CCN(C(=O)c3cn(C)c(=O)c4c3c3ccccc3n4C)CC2)c1C | 88.5% (active)
13 | O=C(Nc1ccc(F)c(F)c1)NC1CCCCC1 | -0.5% (inactive)
14 | O=C(O)CCC(=O)c1ccc2c(c1)OCCO2 | 1.9% (inactive)
15 | Cc1cc(N2CCC(C(=O)Nc3ccc(F)cc3)CC2)nc(-c2ccccc2)n1 | -0.7% (inactive)
16 | Cc1ccc(S(=O)(=O)c2c(C)nn(C(C)(C)C)c2OC(=O)c2ccco2)cc1 | 5.7% (inactive)
17 | O=S1(=O)C=C(Sc2nc3ccccc3s2)c2ccccc21 | 107% (active)
18 | Cc1ccc(C)c(OCC(=O)Nc2nonc2NC(=O)COc2cc(C)ccc2C)c1 | 74.3% (active)
19 | CN(C)C=C1C(=O)c2ccccc2C1=O | 48% (inactive)
20 | COc1ccccc1OCc1nnc(SCC(=O)Nc2ccc(C)cc2)n1C | -9.9% (inactive)
21 | O=C(CCCN1CCOCC1)c1ccc2c(c1)OCCO2 | -11.1% (inactive)
22 | CC(=O)C(C(C)=O)c1c(Cl)c(O)c(O)c2c(C(=O)c3ccccc3)coc12 | 76.1% (active)
23 | O=C(c1cc2cc(Br)ccc2oc1=O)N1CCN(c2ccccn2)CC1 | -8.8% (inactive)
24 | C(=C\CSc1nnnn1-c1ccccc1)/CSc1nnnn1-c1ccccc1 | -12.8% (inactive)

Row | SMILES | cytotoxicity
25 | Cc1cc(NCCOCCO)n2ncc(-c3ccc(Cl)cc3)c2n1 | 75.4% (active)
26 | O=C(CN1CCN(CCOCCO)CC1)N1c2ccccc2Sc2ccc(Cl)cc21 | -26% (inactive)
27 | Cc1cccc(C)c1NC(=O)CSc1nnc(Cn2nnc(-c3ccccc3)n2)n1-c1ccccc1 | -8.4% (inactive)
28 | Cn1c(COc2ccccc2)nnc1SCCN1CCOCC1 | -8.5% (inactive)
29 | CCOC(=O)c1sc2nc(NC(=O)C3CCCCC3)sc2c1C | 68.2% (active)
30 | Cc1cccc2cc(CN(CC3CCCO3)C(=O)c3ccncc3)c(=O)[nH]c12 (stereo unspecified) | 7.7% (inactive)
31 | CCOC(=O)c1c(N)sc2c(O)c(Br)ccc12 | 13.7% (inactive)
32 | C=CCn1c(SCc2csc(C)n2)nc2scc(-c3ccc(C)o3)c2c1=O | 80.2% (active)
33 | OC(CCN1CCCCC1)(c1ccccc1)C1CCCCC1 (stereo unspecified) | 14.3% (inactive)
34 | O=C(CSc1nc2ccccc2o1)Nc1ccccc1 | -14.6% (inactive)
35 | Cc1cc(=O)[nH]c(-n2nc(C)cc2C)n1 | -16% (inactive)
36 | CN(C)S(=O)(=O)c1ccc(S(=O)(=O)Nc2ccc3c(c2)oc2ccccc23)cc1 | -0.2% (inactive)
37 | c1ccc(C2=Nn3c(nnc3-c3cc(-c4ccccc4)n[nH]3)SC2)cc1 | -6.7% (inactive)
38 | CCCCOC(=O)CSC1=C(C#N)C(c2ccc3c(c2)OCO3)CC(=O)N1 (stereo unspecified) | 21.6% (inactive)
39 | O=C(NCCCN1CCN(c2ccccc2F)CC1)C1CCC(=O)N1C1CCCC1 (stereo unspecified) | -6.6% (inactive)
40 | CC(=O)c1ccc(NC(=O)c2noc3c2CCCCC3)cc1 | 16.4% (inactive)
41 | O=C(CSc1c2c(nc3ccc(Cl)cc13)CCCC2)N1CCN(C(=O)c2ccco2)CC1 | 105% (active)
42 | Cc1ccc(NS(=O)(=O)c2cc(C(=O)N3CCOCC3)ccc2C)cc1C | -4.4% (inactive)
43 | CCOC(=O)Cn1c(-c2nonc2NC(=O)c2ccccc2F)nc2ccccc21 | 41% (inactive)
44 | CCc1cc(C(=O)Cc2cnn(-c3ccccc3)c2)c(O)cc1O | 6.7% (inactive)
45 | CCc1[nH]nc2c1C(c1ccc(Br)s1)C(C#N)=C(N)O2 (stereo unspecified) | 5% (inactive)
46 | CCC1(C)Cc2c(sc3c2c(=O)n(C)c2nnc(SCc4ccccc4)n32)CO1 (stereo unspecified) | 3.4% (inactive)
47 | Cc1ccc(N2CC(C(=O)N3CCN(C(=O)c4ccco4)CC3)CC2=O)cc1 (stereo unspecified) | 52.5% (active)
48 | O=c1c2ccccc2nc(-c2ccccc2)n1CCCn1ccnc1 | -22.7% (inactive)

Row | SMILES | cytotoxicity
49 | Cc1cc(C)c(S(=O)(=O)N2CCN(CCO)CC2)c(C)c1 | -4.9% (inactive)
50 | O=S(=O)(c1ccc(Nc2ccc3c(c2)OCO3)nc1)N1CCOCC1 | -0.1% (inactive)
51 | COc1cc(NC(=O)c2ccco2)c(OC)cc1NC(=O)c1cc(OC)c(OC)c(OC)c1 | 50.8% (active)
52 | CCCCOC(=O)Cn1c(=O)oc2ccc(C)cc21 | 5.8% (inactive)
53 | Cc1nc2ccc(C(=O)c3ccccc3)cc2[nH]1 | 1.1% (inactive)
54 | Cc1cccc(-c2noc(CCc3ccccc3)n2)c1 | 4.2% (inactive)
55 | Cc1onc(-c2c(F)cccc2Cl)c1C(=O)OCC(=O)NCc1ccco1 | 0.8% (inactive)
56 | O=C(NCCCN1CCN(CCCNC(=O)c2ccc3c(c2)OCO3)CC1)c1ccc2c(c1)OCO2 | -34.5% (inactive)
57 | CCC(C)(C)NC(=O)C(c1cccn1C)N(C(=O)Cn1nnc2ccccc21)c1ccc(OC)cc1 (stereo unspecified) | 41.6% (inactive)
58 | O=C(Nc1cc(C(F)(F)F)ccc1N1CCOCC1)c1ccco1 | -2.4% (inactive)
59 | CC(=O)N1CCN(c2nc(CC(C)C)c3c(c2C#N)CCC3)CC1 | 2% (inactive)
60 | C=CCNc1nnc(SC2CC(=O)N(c3ccc(OC)cc3)C2=O)s1 (stereo unspecified) | 77.3% (active)
61 | CSc1nsc(SC)c1NC(=O)OCCc1ccccn1 | -3.5% (inactive)
62 | OC(Cn1ccnc1)c1ccc(Cl)cc1Cl (stereo unspecified) | 0.4% (inactive)
63 | COc1cc(-c2ccccc2)nc(N)n1 | 7.6% (inactive)
64 | O=C(Oc1ccc2ccccc2c1)c1ccco1 | 2.3% (inactive)
65 | O=C(NCc1ccc(Cl)cc1)c1ccc(COCC(F)(F)F)o1 | 7.2% (inactive)
66 | O=C(Nc1cc(C(F)(F)F)ccc1N1CCOCC1)c1cccnc1 | 2.2% (inactive)
67 | CN(C)c1ccc(/C=[N+](\[O-])C2SC(=S)N(C)C2(C)C)cc1 (stereo unspecified) | -16.8% (inactive)
68 | C=CCn1c(SCc2csc(C)n2)nc2sc3c(c2c1=O)CCCCC3 | 2.5% (inactive)
69 | N#CCc1ccc(NS(=O)(=O)c2ccc(N3CCCC3=O)cc2)cc1 | -0.7% (inactive)
70 | C=CCn1c(=O)c(C#N)cc2c(=O)n3ccccc3nc21 | 4.5% (inactive)
71 | Cc1nn(C)c(C)c1S(=O)(=O)NC1CCCC1 | -13% (inactive)
72 | CSc1nnc(-c2sc3cc(Cl)ccc3c2Cl)n1C | -20.3% (inactive)

Row | SMILES | cytotoxicity
73 | CC(CC(=O)O)CC1=NS(=O)(=O)c2ccccc2N1 (stereo unspecified) | -8.6% (inactive)
74 | COc1cccc(NC2=NC3(CCCCC3)N=C(N)N2)c1 | -1.1% (inactive)
75 | c1ccc2c(c1)ncn2Cc1nnc2sc(-c3ccncc3)nn12 | 0.8% (inactive)
76 | Cc1cc(C)n(CNc2nc(C(F)(F)F)cs2)n1 | -4.6% (inactive)
77 | Cc1nnc(SCCn2c(N3CCN(C)CC3)nc3c2c(=O)[nH]c(=O)n3C)s1 | -9.9% (inactive)
78 | O=C(CC(NS(=O)(=O)c1ccc(Cl)cc1)c1ccco1)NCc1cccnc1 (stereo unspecified) | -10.2% (inactive)
79 | COCCn1c(=S)[nH]c2cc(C(=O)N3CCN(c4ccccc4OC)CC3)ccc2c1=O | 6.7% (inactive)
80 | CC1(C)Cc2c(c(N3CCOCC3)nc3sc(C(=O)N4CCCCC4)c(N)c23)CO1 | -5.9% (inactive)
81 | CCOC(=O)Nc1sc(=S)n(C)c1C | -11.2% (inactive)
82 | COCc1[nH]nc2c1C1(C(=O)Nc3ccc(F)cc31)C(C#N)=C(N)O2 (stereo unspecified) | -38.8% (inactive)
83 | COc1ccc(CCNC(=O)CSc2nnnn2-c2ccccc2OC)cc1OC | 6.4% (inactive)
84 | OC[C@H]1O[C@@H](n2cnc3c(Nc4ccccc4)ncnc32)[C@H](O)[C@@H]1O | 62.3% (active)
85 | CCOC(=O)N1CCN(C(=O)CCS(=O)(=O)c2ccc(Br)s2)CC1 | -3.8% (inactive)
86 | CSc1nnc(Cn2c(=O)sc3ccccc32)n1-c1ccccc1 | 13% (inactive)
87 | COc1ccc(S(=O)(=O)N(CC(=O)N2CCN(C)CC2)C2CCCCC2)cc1OC | 0.2% (inactive)
88 | Cc1cc2c(c(=O)n1CCN(C)C)C(c1ccc(Br)cc1)C(C#N)=C(N)O2 (stereo unspecified) | 54.2% (active)
89 | COCCNC(=O)c1c(N)n(-c2cccc(C)c2)c2nc3ccccc3nc12 | 26.4% (inactive)
90 | CN1CCN(c2nc(-c3ccccc3)c3cc(Cl)ccc3n2)CC1 | 29.7% (inactive)
91 | Brc1ccc(-c2nnc(-c3ccccc3Br)o2)cc1 | -2.3% (inactive)
92 | COC(=O)C1=C(C)NC(C)=C(C(=O)OC)C1c1ccc(OC(=O)c2ccco2)cc1 | 11% (inactive)
93 | Cc1nn(C(C)(C)C)c(OC(=O)c2cccs2)c1S(=O)(=O)c1ccccc1 | 64% (active)
94 | CC1CCCCN1S(=O)(=O)c1ccc(S(=O)(=O)N2CCN(c3ccc(F)cc3)CC2)cc1 (stereo unspecified) | -7.9% (inactive)
95 | Cc1ccc2occ(CN3CCN(c4ccccc4)CC3)c(=O)c2c1 | -18.2% (inactive)
96 | CCCn1nnc(NC(=O)COc2ccccc2Cl)n1 | 8.6% (inactive)
